Assay results taken from PubChem BioAssay AID645 (SRMLSC, 2007).
Hit rate of the full screen: of about 65,000 compounds, about 450 (0.69%) were called active. The sample as a whole holds a higher share of actives than the screen did. Values without a mark were called inactive.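 Rule for the calls: active = HER2 level under 5% of the carrier-only control; inconclusive = no clear call, values can overlap the other calls; inactive = the rest.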

biological target: Receptor tyrosine-protein kinase erbB-2 (Homo sapiens) (UniProt P04626); experiment: inhibitors of Her2 protein expression, primary screen, SKBR-3 cells, AlphaScreen, 66K library (AID 645); settings: SKBR-3 HER2 protein level, 18-24 h, at 10 µM, stronger effect = lower value;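 note: 100% = DMSO carrier and 0% = 500 nM PU-H71 HSP90 inhibitor; lower value means stronger loss of Her2 protein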
Sequence (P04626 whole entry, looked up): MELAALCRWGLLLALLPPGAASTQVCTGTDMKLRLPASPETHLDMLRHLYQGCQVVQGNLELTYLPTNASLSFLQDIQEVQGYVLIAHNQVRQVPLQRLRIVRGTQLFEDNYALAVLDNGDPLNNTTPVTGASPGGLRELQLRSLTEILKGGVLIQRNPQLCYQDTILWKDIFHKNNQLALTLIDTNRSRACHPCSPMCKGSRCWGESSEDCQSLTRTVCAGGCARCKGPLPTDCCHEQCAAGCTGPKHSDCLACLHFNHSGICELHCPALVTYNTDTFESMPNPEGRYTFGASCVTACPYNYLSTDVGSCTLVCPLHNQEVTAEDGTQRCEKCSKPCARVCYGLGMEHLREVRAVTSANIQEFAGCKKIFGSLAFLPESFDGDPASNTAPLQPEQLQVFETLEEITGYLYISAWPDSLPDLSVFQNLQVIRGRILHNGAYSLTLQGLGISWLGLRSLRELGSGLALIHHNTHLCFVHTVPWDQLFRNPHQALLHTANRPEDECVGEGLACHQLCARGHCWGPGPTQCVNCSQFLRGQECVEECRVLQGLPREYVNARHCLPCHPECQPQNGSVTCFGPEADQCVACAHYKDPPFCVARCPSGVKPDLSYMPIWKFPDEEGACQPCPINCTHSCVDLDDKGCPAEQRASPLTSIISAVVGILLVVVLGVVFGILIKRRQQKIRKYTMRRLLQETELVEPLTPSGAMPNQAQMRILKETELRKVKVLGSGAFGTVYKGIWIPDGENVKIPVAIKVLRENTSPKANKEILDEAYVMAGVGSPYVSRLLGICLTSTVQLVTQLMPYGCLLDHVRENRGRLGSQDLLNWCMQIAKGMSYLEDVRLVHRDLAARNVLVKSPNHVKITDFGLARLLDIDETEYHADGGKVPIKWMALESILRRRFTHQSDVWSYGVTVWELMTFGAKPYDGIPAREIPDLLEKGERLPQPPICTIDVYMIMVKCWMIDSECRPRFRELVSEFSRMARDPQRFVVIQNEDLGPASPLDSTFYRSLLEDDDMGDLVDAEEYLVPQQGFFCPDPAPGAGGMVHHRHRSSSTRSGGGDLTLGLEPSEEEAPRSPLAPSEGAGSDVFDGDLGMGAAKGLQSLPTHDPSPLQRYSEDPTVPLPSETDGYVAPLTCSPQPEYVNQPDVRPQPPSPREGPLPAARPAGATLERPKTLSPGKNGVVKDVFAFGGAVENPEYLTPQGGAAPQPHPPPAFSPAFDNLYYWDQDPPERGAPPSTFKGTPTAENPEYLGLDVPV

Compound | HER2 level % of control
CS(=O)(=O)N(CC(=O)N1CCN(Cc2ccc3c(c2)OCO3)CC1)c1ccc2c(c1)OCO2 | 100%
N#CC1=C(SCc2ccccc2)NC(=O)C(C#N)C12CCCC2 (centres undefined) | 88.2%
COc1ccccc1NC(=O)C1=C(C)NC2=C(C(=O)CCC2)C1c1ccc(C)o1 (centres undefined) | 90.6%
Cc1cc(NC(=O)CCC(=O)N(c2cccc(F)c2)C(C(=O)NC2CCCC2)c2ccncc2)no1 (centres undefined) | 97%
COc1cccc(NC(=O)C(C)Oc2ccccc2)c1 (centres undefined) | 87.6%
Cc1ccc(S(=O)(=O)N2CCC(C(=O)N[C@@H](C)C(=O)NCCc3ccccc3)CC2)cc1 | -21.9% (active)
N#Cc1ccc(CSc2nnc(-c3ccccn3)n2-c2ccc(Cl)cc2)cc1 | 41.4%
CCCC1C(c2ccccc2)C(C#N)(C#N)C2(C#N)CC1(N)NC2=O (centres undefined) | -19.3% (active)
CC(C)C[C@H](NC(=O)[C@@H]1O[C@H]1C(=O)O)C(=O)NCCCCN=C(N)N | 100%
Cc1nc2sc(C(c3ccco3)N3CCOCC3)c(O)n2n1 (centres undefined) | 51%
Cc1ccc(CCNC(=O)C2CCN(S(=O)(=O)N3CCCC3)CC2)cc1 | 107%
Cc1ccccc1-n1c(SCC(=O)NCc2cccs2)nnc1-c1ccncc1 | 108%
COC(=O)[C@H](Cc1ccccc1)NC(=O)N1CC(C)OC(C)C1 (some centres undefined) | 108%
COc1ccc(N2CCN(CCNC(=O)c3nnc(Cc4c(F)cccc4Cl)o3)CC2)cc1 | 103%
Fc1ccc2nc(-c3ccccc3)nc(SCc3nnc(-c4ccccc4)o3)c2c1 | 67.9%
CCOC(=O)N1CCN(C(=O)CN(c2ccc(C)c(C)c2)S(=O)(=O)c2ccccc2)CC1 | 224%
Cc1nc(C)c2c(c1C(F)(F)F)-c1ccccc1C2(F)F | 78.7%
O=C(c1ccco1)N1CCN(C(=O)C2CC(c3ccc(F)cc3)=NO2)CC1 (centres undefined) | 57.7%
O=C(c1ccco1)N1CCN(C(=O)C2c3ccccc3Oc3ccccc32)CC1 | 100%
CC(C)Cn1c(N)c(C(=O)NCc2cccs2)c2nc3ccccc3nc21 | -24.2% (active)
Cc1cc(=O)[nH]c(SCc2cc(Cl)ccc2OC(F)F)n1 | 103%
Cc1cc(C)c(C(=O)CN2C(=O)CCC2=O)cc1C | 93.5%

Compound | HER2 level % of control
CCOC(=O)Cc1c(C)nc2c(C#N)c(C)nn2c1C | 92.6%
COc1nc(OC)nc(N(C)CCO)n1 | 97.4%
Cc1nc2nc3c(cn2n1)C(=O)CC(c1ccccc1)C3 (centres undefined) | 122%
COC(=O)c1ccc(NC(=O)c2ccco2)cc1 | 85.8%
O=C(O)C1C2C=CC(C2)C1C(=O)N1CCN(CCO)CC1 (centres undefined) | 56.8%
CCCC(C)n1[nH]c(=O)c2c(C)cc(C)nc21 (centres undefined) | 90.1%
O=C(CSc1nnc(Cn2cnc3ccccc32)o1)c1ccccc1 | 107%
N#Cc1c(NC(=O)CSc2nc3ccccc3c(=O)n2Cc2ccco2)sc2c1CCCC2 | 70.4%
Cc1cc(C)nc(SCc2ccccc2C#N)n1 | 112%
COc1ccc(-c2cc3n(n2)CCc2nc4ccccc4n2-3)cc1 | 74.2%
COc1ccccc1CNC(=O)Cn1cc2c(n1)CCCC2 | 95.6%
Cc1cc(NC(=O)CN2CCCCC2C)nc2c1c(=O)oc1ccccc12 (centres undefined) | 70%
CC(C)C1C2=C(CC(C)(C)CC2=O)ON1c1ccccc1 (centres undefined) | 89.9%
O=C1c2ccccc2C(=O)N1CCc1nn[nH]n1 | 90.3%
CCN(CC)C(=O)C1CCC(C)(C(=O)O)C1(C)C (centres undefined) | 100%
Cc1c(NC(=O)c2coc(=O)c(Br)c2)c(=O)n(-c2ccccc2)n1C | -15.4% (active)
C/C(=C\C(=O)c1ccccc1)Nc1cccc(O)c1 | 58.9%
CCOC(=O)c1sc2nc(CSCC(=O)OCc3ccc(C(=O)OC)o3)[nH]c(=O)c2c1C | 60.2%
O=C(Cn1c(-c2ccccn2)nc2ccccc21)NCCN1CCOCC1 | 79.8%
CC(NC(=O)CSc1nc2c(cc1C#N)CN(C)CC2)c1ccccc1 (centres undefined) | 110%
CC(=O)Nc1ccc(S(=O)(=O)Nc2cccc(NC(=O)C(C)(C)C)c2)cc1 | 127%
CCCC(NS(=O)(=O)c1ccc(OC)cc1)C(=O)O (centres undefined) | 96.9%

Compound | HER2 level % of control
CN(C)CCNC(=O)C(C(=O)c1ccccc1)n1ccccc1=O (centres undefined) | 99.7%
COc1ccc(C(=O)N2CCC(C(=O)Nc3cccc(C)c3)CC2)cc1OC | 97.1%
CC(=O)Nc1ccc(S(=O)(=O)N2CCCC2C(=O)O)cc1 (centres undefined) | 162%
Cc1nnc(SCC(=O)NCc2cccs2)[nH]c1=O | 87.7%
COc1ccccc1N1CCN(C(=O)CN(Cc2ccc(Cl)cc2)S(C)(=O)=O)CC1 | 68.2%
COCC(C)N=CC1=C(O)CC(C)(C)CC1=O (centres undefined) | 118%
Cc1ccc(S(=O)(=O)N2CCC(C(=O)N[C@@H](C)C(=O)NCc3ccccc3)CC2)cc1 | 102%
Cc1ccc2c(CSc3nncs3)cc(=O)oc2c1 | 149%
CCOC(=O)C1CCCN(C(=O)c2sc3nc(C)nc(N4CCOCC4)c3c2C)C1 (centres undefined) | 87.2%
O=C1CCc2cc(S(=O)(=O)N3CCC(C(=O)NCc4ccccc4Cl)CC3)ccc2N1 | 90.7%
O=C(NC(=O)c1ccc(Cl)c(Cl)c1)OC1CCS(=O)(=O)C1 (centres undefined) | 106%
COc1cc(Br)cc(/C=N/c2ncn[nH]2)c1O | 92.3%
Cn1c(=O)n(C)c(=O)n(CC(=O)N2CCCCC2)c1=O | 149%
CC1CC(c2ccccc2)n2nc(NC(=O)c3cccs3)nc2N1 (centres undefined) | 89%
Cc1ccccc1CN1CCN(C(=O)c2cccc(F)c2)CC1 | 79%
CCCCc1nccn1CCn1ccnc1CCCC | 106%
COc1ccc(C(CNC(=O)c2cccnc2SC)N2CCOCC2)cc1 (centres undefined) | 106%
CCOC(=O)c1c(C)n(C)c2ccc(OC)c(NC(=O)CN3CCC4(CC3)OCCO4)c12 | 34.4%
O.O.O.O=S(=O)([O-])OC[C@H]1O[C@@H](O[C@]2(COS(=O)(=O)[O-])O[C@H](OS(=O)(=O)[O-])[C@@H](OS(=O)(=O)[O-])[C@@H]2OS(=O)(=O)[O-])[C@H](OS(=O)(=O)[O-])[C@@H](OS(=O)(=O)[O-])[C@@H]1OS(=O)(=O)[O-].[Al] | 102%
CCN(CC(=O)NCc1cccs1)c1nnnn1-c1ccccc1 | -25.9% (active)
